Measured values taken from publication PMC7862700, “An all-to-all approach to the identification of sequence-specific readers for epigenetic DNA modifications on cytosine”.

Legend:
Test in all cases: DAPPL (digital affinity profiling via proximity ligation, sequencing); 10 mM Tris-HCl pH 7.5, 50 mM NaCl, 1 mM DTT, 4% glycerol, room temperature, 30 min; GST-TFs on glutathione beads, 16-mer random dsDNA library, 0.1% formaldehyde crosslink after washing; high values mean tight binding
[1] = molecular target: T1, FEV (Homo sapiens, UniProt Q99581 1-238); conditions: protein: recombinant; tags: N-terminal GST; dsDNA, one strand shown
T1 sequence: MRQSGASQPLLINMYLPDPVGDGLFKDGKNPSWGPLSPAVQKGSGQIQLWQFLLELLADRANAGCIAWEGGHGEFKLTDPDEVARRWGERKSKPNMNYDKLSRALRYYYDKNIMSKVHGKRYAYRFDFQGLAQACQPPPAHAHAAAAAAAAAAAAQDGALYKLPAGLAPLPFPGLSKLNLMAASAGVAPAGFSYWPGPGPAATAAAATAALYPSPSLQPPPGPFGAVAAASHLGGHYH
In short: (§1)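 Binding signal is defined as a hexamer's read frequency for one factor over its frequency for the tag-only sample. To obtain reads, GST-fused human transcription factors were expressed in yeast, captured on glutathione beads, barcoded with DNA and pooled with that sample. Pools met 200 nmole of a 16-mer random double-stranded DNA library in Tris/NaCl/DTT/glycerol buffer for 30 min at room temperature before washing, 0.1% formaldehyde crosslinking, proximity ligation (BsaI/T4 ligase, 1 h, 37 °C), PCR and Illumina NextSeq500 sequencing.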

[2] = molecular target: ETV5 (Homo sapiens, UniProt P41161 1-510); conditions: protein: recombinant; tags: N-terminal GST; dsDNA, one strand shown
In short: as §1

[3] = molecular target: HSF1 (Homo sapiens, UniProt Q00613 1-529); conditions: protein: recombinant; tags: N-terminal GST; chain copies: 3; dsDNA, one strand shown
In short: as §1

[4] = molecular target: T2, SPIC (Homo sapiens, UniProt Q8N5J4 1-248); conditions: protein: recombinant; tags: N-terminal GST; dsDNA, one strand shown
T2 sequence: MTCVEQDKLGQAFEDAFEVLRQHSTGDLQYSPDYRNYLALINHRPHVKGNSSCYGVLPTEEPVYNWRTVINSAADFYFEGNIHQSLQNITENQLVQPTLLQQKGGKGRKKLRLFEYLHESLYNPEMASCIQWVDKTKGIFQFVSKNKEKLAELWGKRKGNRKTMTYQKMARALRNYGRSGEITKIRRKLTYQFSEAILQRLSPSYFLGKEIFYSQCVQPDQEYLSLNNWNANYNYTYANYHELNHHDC
In short: as §1

[5] = molecular target: ELF4 (Homo sapiens, UniProt Q99607 1-663); conditions: protein: recombinant; tags: N-terminal GST; dsDNA, one strand shown
In short: as §1

[6] = molecular target: T3, ELK4 (Homo sapiens, UniProt P28324-2 1-405); conditions: protein: recombinant; tags: N-terminal GST; dsDNA, one strand shown
T3 sequence: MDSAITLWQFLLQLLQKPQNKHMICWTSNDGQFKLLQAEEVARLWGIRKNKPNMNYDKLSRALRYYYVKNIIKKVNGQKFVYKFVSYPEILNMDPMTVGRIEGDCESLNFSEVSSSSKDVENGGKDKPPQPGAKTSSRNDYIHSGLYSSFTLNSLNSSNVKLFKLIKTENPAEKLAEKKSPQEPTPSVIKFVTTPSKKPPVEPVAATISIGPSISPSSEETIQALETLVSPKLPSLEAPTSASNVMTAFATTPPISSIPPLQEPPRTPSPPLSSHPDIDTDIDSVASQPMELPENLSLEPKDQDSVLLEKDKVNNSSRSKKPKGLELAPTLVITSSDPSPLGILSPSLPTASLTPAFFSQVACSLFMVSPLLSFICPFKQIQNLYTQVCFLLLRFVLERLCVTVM
In short: as §1

[7] = molecular target: T4, ETV2 (Homo sapiens, UniProt O00321 1-342); conditions: protein: recombinant; tags: N-terminal GST; dsDNA, one strand shown
T4 sequence: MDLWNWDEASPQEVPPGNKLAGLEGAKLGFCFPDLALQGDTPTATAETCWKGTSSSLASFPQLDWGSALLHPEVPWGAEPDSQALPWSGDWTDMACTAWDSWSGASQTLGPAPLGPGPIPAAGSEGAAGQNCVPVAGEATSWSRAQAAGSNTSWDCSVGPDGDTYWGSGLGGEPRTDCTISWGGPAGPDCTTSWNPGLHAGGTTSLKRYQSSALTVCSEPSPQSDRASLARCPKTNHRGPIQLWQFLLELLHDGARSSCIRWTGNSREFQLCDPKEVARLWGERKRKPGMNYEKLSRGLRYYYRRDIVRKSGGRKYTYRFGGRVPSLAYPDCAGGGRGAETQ
In short: as §1

[8] = molecular target: T5, ELF3 (Homo sapiens, UniProt P78545 1-371); conditions: protein: recombinant; tags: N-terminal GST; dsDNA, one strand shown
T5 sequence: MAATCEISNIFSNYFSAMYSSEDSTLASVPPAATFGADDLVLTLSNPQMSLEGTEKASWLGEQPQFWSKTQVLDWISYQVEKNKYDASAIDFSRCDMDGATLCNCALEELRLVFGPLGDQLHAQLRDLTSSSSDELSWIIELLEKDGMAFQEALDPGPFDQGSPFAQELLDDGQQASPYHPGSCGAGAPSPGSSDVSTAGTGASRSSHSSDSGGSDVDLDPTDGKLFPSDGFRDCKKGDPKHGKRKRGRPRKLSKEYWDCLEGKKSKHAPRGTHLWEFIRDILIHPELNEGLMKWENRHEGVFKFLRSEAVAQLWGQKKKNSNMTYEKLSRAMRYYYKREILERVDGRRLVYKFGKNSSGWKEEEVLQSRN
In short: as §1

[9] = molecular target: CRX (Homo sapiens, UniProt O43186 1-299); conditions: protein: recombinant; tags: N-terminal GST; dsDNA, one strand shown
In short: as §1

[10] = molecular target: ETV1 (Homo sapiens, UniProt P50549 1-477); conditions: protein: recombinant; tags: N-terminal GST; dsDNA, one strand shown
In short: as §1

[11] = molecular target: T6, ERF (Homo sapiens, UniProt P50548 1-548); conditions: protein: recombinant; tags: N-terminal GST; dsDNA, one strand shown
T6 sequence: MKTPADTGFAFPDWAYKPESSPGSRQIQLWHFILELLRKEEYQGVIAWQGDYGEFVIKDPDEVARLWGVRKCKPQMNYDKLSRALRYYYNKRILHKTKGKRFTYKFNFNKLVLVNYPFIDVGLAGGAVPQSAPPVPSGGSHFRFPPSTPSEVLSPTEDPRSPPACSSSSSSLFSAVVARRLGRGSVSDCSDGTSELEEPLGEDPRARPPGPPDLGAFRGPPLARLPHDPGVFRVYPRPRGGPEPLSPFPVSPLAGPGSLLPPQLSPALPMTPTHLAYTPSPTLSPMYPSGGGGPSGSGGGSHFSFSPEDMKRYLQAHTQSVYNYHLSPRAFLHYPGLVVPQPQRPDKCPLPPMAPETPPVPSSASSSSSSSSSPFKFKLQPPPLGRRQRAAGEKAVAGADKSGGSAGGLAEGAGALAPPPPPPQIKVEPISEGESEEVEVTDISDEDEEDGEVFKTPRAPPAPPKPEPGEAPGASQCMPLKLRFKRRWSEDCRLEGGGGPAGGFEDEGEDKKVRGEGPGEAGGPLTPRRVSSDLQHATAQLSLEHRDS
In short: as §1

[12] = molecular target: T7, ETV3L (Homo sapiens, UniProt Q6ZN32 1-361); conditions: protein: recombinant; tags: N-terminal GST; dsDNA, one strand shown
T7 sequence: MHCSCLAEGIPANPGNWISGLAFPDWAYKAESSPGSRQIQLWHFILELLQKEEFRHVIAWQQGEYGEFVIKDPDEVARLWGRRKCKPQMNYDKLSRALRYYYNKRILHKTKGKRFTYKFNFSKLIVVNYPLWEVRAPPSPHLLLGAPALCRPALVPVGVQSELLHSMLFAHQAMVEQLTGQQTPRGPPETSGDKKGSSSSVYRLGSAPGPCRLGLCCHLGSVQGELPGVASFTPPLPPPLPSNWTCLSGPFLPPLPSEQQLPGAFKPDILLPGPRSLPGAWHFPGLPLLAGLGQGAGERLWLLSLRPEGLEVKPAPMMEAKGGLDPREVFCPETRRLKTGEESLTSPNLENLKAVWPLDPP
In short: as §1

[13] = molecular target: T8, ETS2 (Homo sapiens, UniProt P15036 1-469); conditions: protein: recombinant; tags: N-terminal GST; dsDNA, one strand shown
T8 sequence: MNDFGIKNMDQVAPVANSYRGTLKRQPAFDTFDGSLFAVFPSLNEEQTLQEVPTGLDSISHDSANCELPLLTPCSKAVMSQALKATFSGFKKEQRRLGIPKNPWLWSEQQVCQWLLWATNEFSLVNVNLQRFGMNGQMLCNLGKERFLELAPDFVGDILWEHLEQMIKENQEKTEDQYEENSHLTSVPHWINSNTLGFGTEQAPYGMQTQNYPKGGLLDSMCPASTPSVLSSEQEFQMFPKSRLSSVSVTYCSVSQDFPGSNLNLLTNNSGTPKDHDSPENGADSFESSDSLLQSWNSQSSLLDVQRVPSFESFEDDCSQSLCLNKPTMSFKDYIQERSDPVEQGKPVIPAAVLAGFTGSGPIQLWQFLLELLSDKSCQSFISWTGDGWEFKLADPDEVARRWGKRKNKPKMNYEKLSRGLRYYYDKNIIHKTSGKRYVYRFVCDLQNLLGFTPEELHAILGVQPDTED
In short: as §1

[14] = molecular target: T9, SPDEF (Homo sapiens, UniProt O95238 1-335); conditions: protein: recombinant; tags: N-terminal GST; dsDNA, one strand shown
T9 sequence: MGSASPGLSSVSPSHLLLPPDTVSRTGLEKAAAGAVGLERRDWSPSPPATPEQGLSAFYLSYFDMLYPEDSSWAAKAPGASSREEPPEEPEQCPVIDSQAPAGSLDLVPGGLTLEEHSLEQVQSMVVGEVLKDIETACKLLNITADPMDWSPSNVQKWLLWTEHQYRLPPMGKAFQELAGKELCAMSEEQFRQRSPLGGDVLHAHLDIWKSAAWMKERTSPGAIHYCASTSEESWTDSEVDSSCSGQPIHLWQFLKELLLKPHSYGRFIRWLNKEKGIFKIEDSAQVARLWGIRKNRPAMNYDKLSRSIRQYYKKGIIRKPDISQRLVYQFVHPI
In short: as §1

[15] = molecular target: T10, ETV7 (Homo sapiens, UniProt Q9Y603 1-341); conditions: protein: recombinant; tags: N-terminal GST; dsDNA, one strand shown
T10 sequence: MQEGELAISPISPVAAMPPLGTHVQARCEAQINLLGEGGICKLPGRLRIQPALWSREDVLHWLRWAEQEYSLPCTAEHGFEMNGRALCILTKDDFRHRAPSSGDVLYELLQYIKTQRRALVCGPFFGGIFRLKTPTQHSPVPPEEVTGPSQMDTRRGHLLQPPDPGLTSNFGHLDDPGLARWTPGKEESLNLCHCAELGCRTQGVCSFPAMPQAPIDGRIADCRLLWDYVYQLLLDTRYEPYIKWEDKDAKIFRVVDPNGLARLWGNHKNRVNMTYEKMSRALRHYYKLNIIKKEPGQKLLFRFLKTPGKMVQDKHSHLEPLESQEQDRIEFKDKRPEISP
In short: as §1

[16] = molecular target: T11, ELF5 (Homo sapiens, UniProt Q9UKW6-2 1-255); conditions: protein: recombinant; tags: N-terminal GST; dsDNA, one strand shown
T11 sequence: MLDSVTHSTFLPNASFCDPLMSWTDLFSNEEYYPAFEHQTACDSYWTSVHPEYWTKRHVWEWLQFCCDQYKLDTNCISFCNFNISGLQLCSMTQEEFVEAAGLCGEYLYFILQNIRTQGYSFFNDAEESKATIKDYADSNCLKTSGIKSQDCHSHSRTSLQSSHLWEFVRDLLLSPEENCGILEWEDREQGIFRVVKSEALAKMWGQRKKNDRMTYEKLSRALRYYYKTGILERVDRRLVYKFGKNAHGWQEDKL
In short: as §1

[17] = molecular target: T12, ETV3 (Homo sapiens, UniProt P41162-2 1-143); conditions: protein: recombinant; tags: N-terminal GST; dsDNA, one strand shown
T12 sequence: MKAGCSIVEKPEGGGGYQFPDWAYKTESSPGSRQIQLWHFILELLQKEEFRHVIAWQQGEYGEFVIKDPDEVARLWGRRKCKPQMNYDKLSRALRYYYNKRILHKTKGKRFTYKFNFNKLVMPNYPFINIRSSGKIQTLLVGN
In short: as §1

[18] = molecular target: ETV6 (Homo sapiens, UniProt P41212 1-452); conditions: protein: recombinant; tags: N-terminal GST; dsDNA, one strand shown
In short: as §1

Sequence of ETV6 (P41212 whole entry): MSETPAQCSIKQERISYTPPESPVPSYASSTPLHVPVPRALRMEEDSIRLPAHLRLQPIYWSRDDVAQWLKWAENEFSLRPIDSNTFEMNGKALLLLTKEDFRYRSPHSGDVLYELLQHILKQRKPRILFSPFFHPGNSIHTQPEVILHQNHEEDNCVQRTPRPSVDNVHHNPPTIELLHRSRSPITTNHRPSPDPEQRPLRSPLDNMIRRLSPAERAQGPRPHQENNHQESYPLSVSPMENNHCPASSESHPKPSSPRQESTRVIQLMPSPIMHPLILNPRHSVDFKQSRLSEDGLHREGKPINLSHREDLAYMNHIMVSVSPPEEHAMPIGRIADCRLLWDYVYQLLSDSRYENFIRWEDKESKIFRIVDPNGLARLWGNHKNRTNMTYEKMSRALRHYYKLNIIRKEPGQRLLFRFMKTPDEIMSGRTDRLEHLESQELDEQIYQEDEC
Sequence of ETV1 (P50549 whole entry): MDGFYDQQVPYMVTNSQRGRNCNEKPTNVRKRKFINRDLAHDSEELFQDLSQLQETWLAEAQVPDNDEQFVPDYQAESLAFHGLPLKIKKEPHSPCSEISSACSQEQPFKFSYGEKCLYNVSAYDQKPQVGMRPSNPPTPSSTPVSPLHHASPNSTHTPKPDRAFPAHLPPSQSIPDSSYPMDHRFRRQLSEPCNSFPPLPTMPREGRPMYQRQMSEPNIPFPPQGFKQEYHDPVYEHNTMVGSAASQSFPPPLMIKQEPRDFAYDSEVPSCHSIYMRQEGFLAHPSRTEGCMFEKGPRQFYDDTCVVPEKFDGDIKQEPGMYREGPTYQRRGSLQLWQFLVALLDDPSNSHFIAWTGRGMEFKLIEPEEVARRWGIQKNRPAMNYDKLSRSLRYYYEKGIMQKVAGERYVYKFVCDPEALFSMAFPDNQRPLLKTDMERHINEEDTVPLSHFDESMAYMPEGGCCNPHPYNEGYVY
Sequence of ELF4 (Q99607 whole entry): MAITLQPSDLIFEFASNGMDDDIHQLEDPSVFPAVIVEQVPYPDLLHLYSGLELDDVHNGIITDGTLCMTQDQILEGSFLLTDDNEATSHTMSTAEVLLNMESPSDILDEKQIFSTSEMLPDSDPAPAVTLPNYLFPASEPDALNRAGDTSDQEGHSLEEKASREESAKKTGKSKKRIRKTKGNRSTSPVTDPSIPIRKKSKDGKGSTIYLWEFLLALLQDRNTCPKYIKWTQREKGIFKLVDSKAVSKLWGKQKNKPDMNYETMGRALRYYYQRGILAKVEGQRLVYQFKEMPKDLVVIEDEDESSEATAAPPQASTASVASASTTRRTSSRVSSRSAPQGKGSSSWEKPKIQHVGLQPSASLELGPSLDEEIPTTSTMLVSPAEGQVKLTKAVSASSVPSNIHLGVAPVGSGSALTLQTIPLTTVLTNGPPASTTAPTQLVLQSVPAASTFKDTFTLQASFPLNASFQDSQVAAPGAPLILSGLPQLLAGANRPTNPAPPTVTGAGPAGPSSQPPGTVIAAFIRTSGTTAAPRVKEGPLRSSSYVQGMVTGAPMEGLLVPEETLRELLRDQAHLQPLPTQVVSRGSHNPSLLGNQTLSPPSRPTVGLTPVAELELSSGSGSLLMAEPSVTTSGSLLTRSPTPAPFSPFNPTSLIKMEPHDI
Sequence of ETV5 (P41161 whole entry): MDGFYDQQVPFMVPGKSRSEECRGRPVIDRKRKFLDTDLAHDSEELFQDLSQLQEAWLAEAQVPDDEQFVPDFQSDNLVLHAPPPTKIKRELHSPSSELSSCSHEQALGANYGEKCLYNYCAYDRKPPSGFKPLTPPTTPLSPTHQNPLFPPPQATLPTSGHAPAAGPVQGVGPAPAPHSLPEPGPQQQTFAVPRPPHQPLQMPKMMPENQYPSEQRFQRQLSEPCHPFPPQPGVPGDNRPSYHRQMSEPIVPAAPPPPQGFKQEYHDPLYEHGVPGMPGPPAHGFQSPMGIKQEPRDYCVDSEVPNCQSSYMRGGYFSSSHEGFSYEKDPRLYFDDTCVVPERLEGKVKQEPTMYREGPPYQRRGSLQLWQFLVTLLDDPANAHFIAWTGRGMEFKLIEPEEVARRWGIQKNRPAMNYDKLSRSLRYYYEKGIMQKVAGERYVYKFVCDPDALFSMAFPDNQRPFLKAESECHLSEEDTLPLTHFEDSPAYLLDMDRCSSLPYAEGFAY
Sequence of CRX (O43186 whole entry): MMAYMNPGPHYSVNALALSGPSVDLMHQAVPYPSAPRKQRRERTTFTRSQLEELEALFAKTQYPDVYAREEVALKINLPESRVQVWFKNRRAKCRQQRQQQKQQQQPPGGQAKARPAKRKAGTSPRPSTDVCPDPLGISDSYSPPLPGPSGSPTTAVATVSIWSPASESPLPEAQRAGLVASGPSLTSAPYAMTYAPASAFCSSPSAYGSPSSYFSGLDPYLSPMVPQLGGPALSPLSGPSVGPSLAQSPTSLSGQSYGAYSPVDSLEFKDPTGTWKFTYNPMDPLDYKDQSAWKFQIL
Sequence of HSF1 (Q00613 whole entry): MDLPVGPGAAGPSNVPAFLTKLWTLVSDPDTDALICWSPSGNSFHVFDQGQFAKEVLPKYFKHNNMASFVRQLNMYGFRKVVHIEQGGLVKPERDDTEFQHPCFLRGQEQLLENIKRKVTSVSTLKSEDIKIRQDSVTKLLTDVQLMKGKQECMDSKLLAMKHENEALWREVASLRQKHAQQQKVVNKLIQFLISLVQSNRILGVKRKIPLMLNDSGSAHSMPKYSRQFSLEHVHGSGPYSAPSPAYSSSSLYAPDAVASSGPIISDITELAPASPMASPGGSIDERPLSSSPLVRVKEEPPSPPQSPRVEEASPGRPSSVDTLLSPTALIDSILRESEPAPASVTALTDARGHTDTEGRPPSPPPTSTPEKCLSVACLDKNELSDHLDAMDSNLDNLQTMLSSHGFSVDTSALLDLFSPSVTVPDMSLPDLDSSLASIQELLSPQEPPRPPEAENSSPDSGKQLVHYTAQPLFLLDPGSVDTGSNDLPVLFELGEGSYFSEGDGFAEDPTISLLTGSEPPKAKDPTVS

Sequence: TCAACT
- binding signal [1]: 1.36 fold enrichment (6-mer frequency, TF over GST control)
- binding signal [2]: 1.26 fold enrichment (6-mer frequency, TF over GST control)
- binding signal [3]: 1.2 fold enrichment (6-mer frequency, TF over GST control)
- binding signal [4]: 1.32 fold enrichment (6-mer frequency, TF over GST control)
- binding signal [5]: 1.27 fold enrichment (6-mer frequency, TF over GST control)
- binding signal [6]: 1.36 fold enrichment (6-mer frequency, TF over GST control)
- binding signal [7]: 1.41 fold enrichment (6-mer frequency, TF over GST control)
- binding signal [8]: 1.37 fold enrichment (6-mer frequency, TF over GST control)
- binding signal [9]: 1.34 fold enrichment (6-mer frequency, TF over GST control)
- binding signal [10]: 1.26 fold enrichment (6-mer frequency, TF over GST control)
- binding signal [11]: 1.31 fold enrichment (6-mer frequency, TF over GST control)
- binding signal [12]: 1.32 fold enrichment (6-mer frequency, TF over GST control)
- binding signal [13]: 1.34 fold enrichment (6-mer frequency, TF over GST control)
- binding signal [14]: 1.27 fold enrichment (6-mer frequency, TF over GST control)
- binding signal [15]: 1.12 fold enrichment (6-mer frequency, TF over GST control)
- binding signal [16]: 1.24 fold enrichment (6-mer frequency, TF over GST control)
- binding signal [17]: 1.31 fold enrichment (6-mer frequency, TF over GST control)
- binding signal [18]: 1.33 fold enrichment (6-mer frequency, TF over GST control)
